Common to all, as to assay: NCI-60 one-dose screen, 48 h (100 = growth as untreated, 0 = no growth, -100 = all killed)
The subject of one test is NCI-H23 lung. Conditions: 10 µM unless noted.
For another test, the system named is NCI-H322M lung. The note with it: 10 µM unless noted.
The next test has as its system HOP-62 NSCLC. The note with it: 10 µM unless noted.
Another test relates to HOP-92 NSCLC. The note with it: 10 µM unless noted.
In a further test the test system is NCI-H522 lung. The note with it: 10 µM.
A further test concerns 786-0 renal. The note with it: 10 µM unless noted.
In the next test the test system is COLO 205 colon. Conditions: 10 µM unless noted.
In a further test the test system is DU-145 prostate. Conditions: 10 µM unless noted.
For another test, the system named is K-562 leukemia. The note with it: 10 µM unless noted.
A further test relates to MALME-3M melanoma. The note with it: 10 µM unless noted.
The subject of another test is MDA-MB-231 breast. Conditions: 10 µM unless noted.
The test system of a further test is RXF 393 renal. The note with it: 10 µM unless noted.
Another test concerns SF-268 CNS. Conditions: 10 µM unless noted.
The test system of the next test is SF-295 CNS. The note with it: 10 µM unless noted.
In the next test the test system is SF-539 CNS. The note with it: 10 µM unless noted.
In a further test the test system is UACC-257 melanoma. Conditions: 10 µM unless noted.
The next test has as its system M14 melanoma. Conditions: 10 µM unless noted.
The next test relates to NCI-H460 lung. Conditions: 10 µM unless noted.
For another test, the system named is A549/ATCC NSCLC. The note with it: 10 µM unless noted.

Structures are written as SMILES. The panel holds about 83,000 compounds, 20% with a hit somewhere; the sample as a whole holds those more often.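 Each cell line was grown in a 96-well plate and treated with one concentration of compound for 48 hours. Values below 10 were considered active.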 Values without a mark were called inactive. Activity calls are given as the source filed them.

Turning to `NC(=NCCCCCCN=C(N)/N=C(\N)Nc1ccc(Cl)cc1)/N=C(\N)Nc1ccc(Cl)cc1`, the growth was 8.42% (active) with NCI-H23 lung; 19.8% with NCI-H322M lung; -25.3% (active) with HOP-62 NSCLC; -3.2% (active) in the test with HOP-92 NSCLC; -11.1% (active) in the test with NCI-H522 lung; 14% in the test with 786-0 renal. Also, the growth is -96.4% (active) in the test on COLO 205 colon; 33.2% in the test with DU-145 prostate; 8.11% (active) in the test with K-562 leukemia; 26.7% in the test with MALME-3M melanoma; 0.0954% (active) in the test with MDA-MB-231 breast; 1.06% (active) in the test on RXF 393 renal. In addition, the growth in the test on SF-268 CNS was 20.8%; in the test on SF-295 CNS, -9.13% (active); with SF-539 CNS, 0.167% (active); in the test with UACC-257 melanoma, 33.7%; in the test with M14 melanoma it was 22.6%.
In the case of `CCCCCc1c(C)[nH]c(/C=C2\N=C(c3ccc[nH]3)C=C2Oc2ccc(Cl)cc2)c1C`, the growth in the test on NCI-H23 lung is -46.3% [100 µM] (active); in the test on NCI-H322M lung it was 20.5% [100 µM]; with HOP-62 NSCLC it was -6.67% [100 µM] (active); with NCI-H460 lung it was 2.82% [100 µM] (active); with HOP-92 NSCLC, -10.7% [100 µM] (active); with A549/ATCC NSCLC, -51.5% [100 µM] (active). Also, the growth in the test on 786-0 renal is -18.2% [100 µM] (active); in the test with COLO 205 colon, -85.5% [100 µM] (active); with DU-145 prostate it was 3.42% [100 µM] (active); with K-562 leukemia it was 0.896% [100 µM] (active); in the test on MALME-3M melanoma, -59.3% [100 µM] (active); with MDA-MB-231 breast, -38.7% [100 µM] (active). The growth in the test with RXF 393 renal is -2.91% [100 µM] (active); with SF-268 CNS, -72.6% [100 µM] (active); in the test on SF-295 CNS it was -72.9% [100 µM] (active); in the test on UACC-257 melanoma it was -25.4% [100 µM] (active); in the test with M14 melanoma it was -88.5% [100 µM] (active).
With `c1ccc2nc(N/N=C3\CCCCC3C3CCCCC3)ccc2c1` (stereo not given), the growth was 40.1% in the test on NCI-H23 lung; 64.5% with NCI-H322M lung; 8.28% (active) with HOP-62 NSCLC; 39.7% in the test on NCI-H460 lung; -11.3% (active) in the test with HOP-92 NSCLC; 60% in the test on NCI-H522 lung. Moreover, the growth in the test with 786-0 renal was 48.6%; in the test on COLO 205 colon it was 41%; in the test with K-562 leukemia it was 12.3%; in the test on MALME-3M melanoma, 46.6%; in the test on MDA-MB-231 breast it was 60.8%; with SF-268 CNS it was 66.8%. Also, the growth with SF-295 CNS was 25.9%; in the test with SF-539 CNS, 58.8%; in the test with UACC-257 melanoma, 72.1%; in the test on M14 melanoma it was 72.1%.
Regarding `CC1C(=O)NC2=Nc3ccccc3C(=O)NN21` (stereo not given), the growth was 97.2% in the test on NCI-H23 lung; 97.2% with NCI-H322M lung; 87.8% in the test on HOP-62 NSCLC; 104% in the test on NCI-H460 lung; 94.9% in the test on HOP-92 NSCLC; 97.9% with 786-0 renal. Moreover, the growth with COLO 205 colon was 104%; in the test with DU-145 prostate it was 119%; with K-562 leukemia, 101%; in the test with MALME-3M melanoma, 104%; in the test with MDA-MB-231 breast it was 90.4%; with RXF 393 renal, 116%. The growth with SF-268 CNS was 113%; with SF-295 CNS, 105%; in the test with SF-539 CNS it was 103%; in the test with UACC-257 melanoma, 114%; with M14 melanoma, 102%.
With `COc1ccc(C2=NN(C(C)=O)C(c3cccc(Nc4ccnc5cc(Cl)ccc45)c3)C2)cc1` (stereo not given), the growth in the test with NCI-H23 lung is 60.7%; with NCI-H322M lung it was 63.9%; in the test with HOP-62 NSCLC it was 38%; with NCI-H460 lung, 64.9%; in the test on HOP-92 NSCLC it was 32.7%; in the test on A549/ATCC NSCLC it was 45.5%. For the same molecule, the growth with 786-0 renal is 58.6%; in the test with COLO 205 colon, 19.1%; with DU-145 prostate it was 62.3%; with K-562 leukemia, 18.3%; with MALME-3M melanoma, 65.8%; in the test on MDA-MB-231 breast, 63%. Further, the growth in the test with RXF 393 renal was 51.1%; in the test with SF-268 CNS, 48.2%; in the test on SF-295 CNS it was 52.5%; with SF-539 CNS, 72.7%; in the test on UACC-257 melanoma it was 49.2%; in the test on M14 melanoma, 40.2%.
Take `NS(=O)(=O)c1ccc(-n2ncc3c(SCc4ccccc4)ncnc32)cc1`: the growth in the test with NCI-H23 lung is 100%; in the test with NCI-H322M lung it was 87.7%; in the test on HOP-62 NSCLC it was 66.9%; with NCI-H460 lung, 105%; with HOP-92 NSCLC it was 43%; in the test on A549/ATCC NSCLC, 80.8%. The growth is 85.1% in the test with 786-0 renal; 110% in the test with COLO 205 colon; 78.1% with DU-145 prostate; 74.8% with K-562 leukemia; 82.8% in the test on MALME-3M melanoma; 91.4% in the test with MDA-MB-231 breast. The growth was 96.2% in the test with SF-268 CNS; 64.7% in the test with SF-295 CNS; 91.6% in the test with SF-539 CNS; 56.6% with UACC-257 melanoma; 67% with M14 melanoma.
Regarding `O=C(Nc1ccc(Cl)cc1)Nc1nc2ccc(OC(F)(F)F)cc2o1`, the growth in the test on NCI-H23 lung was 68.6%; with NCI-H322M lung, 113%; with HOP-62 NSCLC, 114%; with NCI-H460 lung, 81.8%; in the test on HOP-92 NSCLC, 71.9%; with A549/ATCC NSCLC, 75.1%. The growth in the test with 786-0 renal is 105%; in the test on COLO 205 colon, 118%; in the test with K-562 leukemia, 60.7%; with MALME-3M melanoma, 128%; in the test on MDA-MB-231 breast, 109%; with RXF 393 renal, 78.9%. The growth is 123% in the test with SF-268 CNS, 70.1% with SF-295 CNS, 104% with SF-539 CNS and 114% in the test on UACC-257 melanoma.
With `O=C(O)C1CCN(S(=O)(=O)c2ccc(-c3ccccc3)cc2)CC1`, the growth is 98.3% with NCI-H23 lung; 124% in the test with NCI-H322M lung; 112% in the test with HOP-62 NSCLC; 112% with NCI-H460 lung; 90.8% with HOP-92 NSCLC; 92.9% with NCI-H522 lung. Further, the growth in the test on 786-0 renal is 103%; in the test on COLO 205 colon, 111%; in the test on DU-145 prostate, 114%; in the test on K-562 leukemia, 109%; in the test on MALME-3M melanoma, 127%; in the test on MDA-MB-231 breast it was 98.7%. Further, the growth in the test on SF-268 CNS is 108%; in the test on SF-295 CNS it was 192%; with SF-539 CNS it was 109%; in the test on UACC-257 melanoma, 56.2%; in the test on M14 melanoma, 109%.

The values above are taken from PubChem BioAssay (NCI).
